Bioassay records deposited in PubChem BioAssay by National Center for Advancing Translational Sciences (NCATS).
ClpP mod – qHTS Assay for Activators of ClpP. purified B. subtilis ClpP, FRET peptide cleavage, 20 min. ATP-dependent Clp protease proteolytic subunit (Bacillus subtilis (strain 168)), P80244. Potency, µM (series often up to 57.5 µM), for the others: at the top dose activity change, negative = active. 1.9% of 340,000 active; active = well fitted falling curve with a large enough effect; inconclusive = small, poorly fitted or top-dose-only effect; inactive = no such curve, though single readings can be large or run the other way; also: potency is read from the fitted curve at half-maximal effect; the source files actives as falling curves though it sought activators and does not explain the sign; nearly all actives have a fitted effect of over 65% in size
Target sequence (P80244 whole entry, looked up): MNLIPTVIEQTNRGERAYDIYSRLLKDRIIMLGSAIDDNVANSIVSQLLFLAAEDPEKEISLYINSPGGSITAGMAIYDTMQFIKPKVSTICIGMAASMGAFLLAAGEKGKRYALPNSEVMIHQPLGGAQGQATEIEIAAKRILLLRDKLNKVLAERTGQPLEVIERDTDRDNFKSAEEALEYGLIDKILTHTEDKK
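FRET quenching reversal measured ClpP activation: 10 microg/mL B. subtilis ClpP at pH 8 with the FRET-FV decapeptide, read at 430 nm after 320 nm excitation. The 20-min minus 0-min signal was scaled between DMSO/no-enzyme wells and ADEP (5.8 microM final).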
DT40 TDP1 CPT – growth inhibition of DT40 Tdp1-/-;hTDP1 cells with camptothecin (screen for TDP1 inhibitors); AID 686979; Potency, µM (doses to about 46.2 µM), for inactives: top-dose activity change, negative = growth inhibition, hits mostly inhibitors; 12% of 420,000 active; chicken DT40 Tdp1-/-;hTDP1 cells + 20 nM CPT, ATP luminescence, 48 h; also: potency is read from the fitted curve at half-maximal effect; % is scaled to controls: 0 for no effect and ±100 for the full control effect; nearly all actives have a fitted effect of over 55% in size
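Chicken DT40 Tdp1-/- cells stably complemented with human TDP1 were seeded at 400 cells/well in medium containing 20 nM camptothecin, exposed to pin-transferred compounds, and grown at 37 °C for at least 48 hr. Viability was read as ATP luminescence.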
TDP1 cell noCPT – qHTS for Inhibitors of human tyrosyl-DNA phosphodiesterase 1 (TDP1): qHTS in cells in absence of CPT | DT40 Tdp1-/- hTDP1 cells, no CPT, ATP luminescence, 48 h | 15% of 420,000 active | AID 686978, 2013 | Potency, µM (highest dose often 46.2 µM), for the others: at the top dose activity change, negative = growth inhibition, hits mostly inhibitors; also: potency is read from the fitted curve at half-maximal effect; % is scaled to controls: 0 for no effect and ±100 for the full control effect; nearly all actives have a fitted effect of over 55% in size
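Growth kinetics read by CellTiter-Glo luminescence after ≥48 hr at 37 °C. Cells: DT40 Tdp1-/- stably carrying human TDP1, 400 per well, compound exposure in the absence of CPT (DMSO vehicle).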
IL1B secr inh – blocks inflammasome-driven IL-1 beta release; activity change, % at 57.5 µM; AID 743279; THP-1 LPS/ATP IL-1B secretion, AlphaLISA, 16 h; active compounds read low; 4.7% of 360,000 active; in the data active = activity change below about -50%; inconclusive = mostly about -30% to -49%; also: % is scaled to controls: 0 for no effect and ±100 for the full control effect
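THP-1 cells pretreated 1 hr with compounds (up to 57.5 uM final), then stimulated with LPS (250 ng/mL final) plus ATP (1.25 mM final); secreted IL-1B measured by AlphaLISA after 16 hr, decreased signal indicating inhibition.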
DRD3 antagonist – antagonists of human D3 dopamine receptor. P35462. D3R cells, DiscoveRx beta-arrestin luminescence, antagonist mode; active compounds read low. max response, negative = inhibition, %. 2.5% of 360,000 active. AID 652054; in the data active = max response below about -50%; inconclusive = no clear call, values can overlap the other calls; also: % is scaled to controls: 0 for no effect and ±100 for the full control effect
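Cells expressing the human receptor were seeded at 1500 cells/well, incubated overnight at 37 degrees C in 5% CO2, then exposed to library compounds with dopamine controls for 90 minutes at 37 degrees C before luminescent detection.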
DRD3 agonist – activates the human D3 dopamine receptor. P35462. D3R DiscoveRx beta-arrestin cells, luminescence, 90 min. max activation, %. 0.58% of 410,000 active. AID 652048; in the data active = max activation above about 30%; also: 0% is about no effect
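Agonist-mode cell screen: cells plated at 1500/well and incubated overnight at 37 °C, then exposed to library compounds for 90 min at 37 °C. Detection reagent was added for 30–60 min at room temperature, and luminescence was read.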
Starred values were filed as active, the others as inactive; i = inactive; ? = inconclusive; . = no result shown; ! = repeats disagree. In the library only some 21% were active in any assay of this set; here they are far more common. Unless noted, calls follow the shape of the dose curve; as a rule, active = well fitted inhibition curve with a large enough effect; inconclusive = small, poorly fitted or top-dose-only effect; inactive = flat fitted curve, though single readings scatter.

SMILES	ClpP mod	DT40 TDP1 CPT	TDP1 cell noCPT	IL1B secr inh	DRD3 antagonist	DRD3 agonist
COc1ccc(NC(=O)CSc2ncc3c(n2)-c2ccccc2N(C)S3(=O)=O)cc1Cl	183%	?	?	.	.	6
COc1ccc(/C=C2\COc3ccccc3C2=O)cc1OC	2%	15µM*	21µM*	-98*	11	0
O=C(CCC1CCCN(Cc2ccncc2)C1)NCc1ccc(F)c(F)c1 (centres undefined)	.	5%	-8%	33	0	-8
COc1ccccc1OCC(=O)Nc1nc(-c2ccc(S(=O)(=O)N3CCOCC3)cc2)cs1	-11%	21µM*	13µM*	11	43	24
Cc1ccc(C(=O)NCc2ccccc2)cc1NC(=O)c1nsc2ccccc12	-4%	?	16µM*	.	.	3
Nc1nnc(SCC(=O)Nc2ccc(N3CCOCC3)c(Cl)c2)s1	-3%	18µM*	12µM*	i	1	4
Cc1ccc(Cc2c(C(C)(C)C)nc3ccc(Br)cn23)cc1	-13%	?	?	7	-14	-2
CCn1c(N2CCN(C(=O)/C=C/c3ccccc3)CC2)nc2ccccc21	.	-20%	?	-2	4	-13
CC(CNC(=O)CN1C(=O)NC2(CCCCC2)C1=O)c1ccccc1 (centres undefined)	1%	-1%	-1%	0	21	-1
COc1ccc(/C=N/NC(=O)c2cccnc2)cc1O	1%	0%	-2%	15	22	1
CCC(=O)c1ccc(N2CCN(S(=O)(=O)c3ccccc3)CC2)c(F)c1	.	-24%	?	23	4	3
Cc1nn(Cc2c(Cl)cccc2Cl)c(C)c1NC(=O)c1cnn2c(C(F)F)cc(-c3ccccc3)nc12	1%	21µM*	?	13	36	3
Fc1cccc(/C=N/Nc2nccnc2Cl)c1	-2%	12µM*	15µM*	0	11	0
CC1CCCN(CCCNC(=O)c2ccc3c(c2)N(Cc2cccc(Cl)c2)C(=O)c2ccccc2S3(=O)=O)C1 (centres undefined)	-3%	6.5µM*	5.8µM*	.	.	-25
CCOc1ccc(CCNC(=O)c2sc3ncccc3c2-n2cccc2)cc1OCC	-3%	26µM*	?	.	.	9
Cc1cc(C)c(C)c(S(=O)(=O)N2CCN(c3ccccn3)CC2)c1C	-27%	-23%	-5%	11	-4	2
Cc1ccc(-c2nn(CC(=O)NC3CCCC3)c3c2cnc2ccc(F)cc23)cc1C	-8%	?	12µM*	.	.	-3
CN(CC(=O)NCCCN1CCOCC1)S(=O)(=O)c1cc(Cl)ccc1Cl	-2%	7%	-3%	6	18	-17
NNC(=O)c1ccc(COc2ccc3c(c2)CCC3)o1	-4%	6%	12%	9	-17	7
Cc1ccc(N2CC(NC(=O)Cc3ccc(F)cc3)CC2=O)cc1C (centres undefined)	-3%	?	?	.	.	6
O=C(Nc1ccccc1N1CCCC1)c1ccc(Cl)c(S(=O)(=O)N2CCOCC2)c1	-5%	-26%	?	-5	?	-13
COc1cc(S(=O)(=O)Nc2cccnc2)ccc1Cl	1%	-3%	-19%	6	2	-2
CN(C)CCCOc1ccc(C(C)(C)c2ccccc2)cc1	-1%	?	18µM*	?	-68*	-8
CCOC(=O)c1cccc(NC(=O)CSc2ncc3c(n2)-c2ccc(Cl)cc2N(Cc2ccccc2)S3(=O)=O)c1	-3%	?	1.5µM*	.	.	-13
COc1ccc(/C=C2/C(=O)ON=C2c2ccccc2)cc1OC	-1%	?	15µM*	-102*	?	0
CCCCc1cc(=O)oc2cc(C)cc(OCC(=O)NCc3ccccn3)c12	4%	?	?	-13	19	0
CCOC(=O)C1=C(C)N=c2s/c(=C\c3ccc(OC(C)=O)c(OCC)c3)c(=O)n2C1/C=C/c1ccccc1 (centres undefined)	-2%	?	?	-7	-56*	-5
